From PubChem BioAssay AID720540 (National Center for Advancing Translational Sciences (NCATS), 2013)
About 460 (35%) of roughly 1,300 compounds were called active. Not shown: some 39% with an inconclusive outcome. Calls follow the shape of the dose curve; as a rule, active = well fitted inhibition curve with a large enough effect; inconclusive = small, poorly fitted or top-dose-only effect; inactive = flat fitted curve, though single readings scatter. The list shows a part of the results.

Each compound was assayed against Protein phosphatase EYA2 (Homo sapiens) (UniProt O00167) (assay: qHTS for Inhibitors of the Phosphatase Activity of Eya2: Confirmatory Assay for Cherry-picked Compounds). Settings: purified EYA2 phosphatase activity, qHTS confirmation; series mostly up to 46.1 µM; activity change, negative = inhibition: at the top concentration.
Chain of Protein phosphatase EYA2 (Homo sapiens) (O00167 whole entry, looked up): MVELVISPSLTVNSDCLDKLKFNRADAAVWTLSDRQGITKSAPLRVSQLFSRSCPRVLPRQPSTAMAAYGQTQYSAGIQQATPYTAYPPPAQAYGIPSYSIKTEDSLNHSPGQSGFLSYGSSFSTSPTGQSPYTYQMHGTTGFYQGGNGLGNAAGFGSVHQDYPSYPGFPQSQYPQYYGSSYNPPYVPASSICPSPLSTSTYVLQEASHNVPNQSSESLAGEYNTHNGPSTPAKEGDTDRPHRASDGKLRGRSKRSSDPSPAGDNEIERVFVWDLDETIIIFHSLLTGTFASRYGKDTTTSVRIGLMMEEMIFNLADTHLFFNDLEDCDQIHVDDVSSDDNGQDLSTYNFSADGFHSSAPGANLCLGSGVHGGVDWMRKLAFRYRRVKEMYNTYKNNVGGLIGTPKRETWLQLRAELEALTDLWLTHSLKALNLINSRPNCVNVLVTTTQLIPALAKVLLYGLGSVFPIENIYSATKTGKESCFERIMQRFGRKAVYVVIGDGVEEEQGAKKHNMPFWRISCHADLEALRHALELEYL
Summary of the method: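 Eya2 (0.2 uM working solution) preincubated 10 min at room temperature with compound in pH 7.5 HEPES buffer with MgCl2, BSA, DTT. OMFP added (50 uM working solution), 10 min more; fluorescence 485/525 nm, normalized to EGTA and DMSO.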
Also: nearly all actives have a fitted effect of over 65% in size.
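For activity change, negative = inhibition in this document: 0% = DMSO wells and -100% = EGTA control giving full inhibition.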
Potency is read from the fitted curve at half-maximal effect.

Potency, active:
O=C(O)c1cccc2cccc(-c3c4ccc(=O)c(O)c-4oc4c(O)c(O)ccc34)c12 3.79 µM, CC(=O)c1ccc(NS(=O)(=O)c2cccc(C(=O)Nc3ccccc3C(=O)O)c2)cc1 15.1 µM, O=C(O)c1cccc(Nc2nc(-c3ccccc3)nc3ccccc23)c1 9.53 µM, Cn1nc([N+](=O)[O-])nc1Sc1cccc2cccnc12 1.9 µM, CNc1ccc(/C=C2\C=Cc3ccccc32)cc1OC 7.57 µM, CCN(CC)c1ccc(/C=C/c2c(C)cnc3ccc(C)cc23)cc1 8.49 µM, O=C1C(=Cc2ccco2)CCC1=Cc1ccco1 4.78 µM, Clc1cccc(-c2ccc(CNCc3ccccn3)o2)c1 19 µM, CCOc1ccccc1C(=O)OCC(=O)Nc1nnc(-c2ccccc2)o1 19 µM, Cc1cc(NS(=O)(=O)c2ccc(NC(=O)c3cc4c(=O)n5ccccc5nc4s3)cc2)nc(C)n1 8.49 µM, O=C(Oc1ccc(C(=S)N2CCOCC2)cc1)c1ccc(F)cc1 7.57 µM, CC1=C/C(=C\c2ccc(N(C)C)cc2)c2ccccc21 7.57 µM, O=C(/C=C\c1ccccc1)Oc1cccc2cccnc12 7.57 µM, O=c1oc(-c2ccco2)nc2ccccc12 19 µM, COc1ccc(Nc2nnc(-c3ccc(C(N)=O)cc3)c3ccccc23)cc1 4.78 µM, CCN(C)c1ccc(/C=C/c2ccnc3ccccc23)cc1 21.3 µM, COc1ccc2[nH]cc(CCn3ccc(O)c(C/C=C/c4ccccc4)c3=O)c2c1 21.3 µM, CCc1cnc2ccccc2c1/C=C/c1ccc(N(C)C)cc1 7.57 µM, CC1CCc2c(sc(NC(=O)/C=C/c3cccs3)c2C(=O)O)C1 (centres undefined) 19 µM, Cn1c(=O)c(N)c2c3c(c(Br)ccc31)C(=O)c1ccccc1-2 6.01 µM

Activity change, negative = inhibition, inactive:
CC(C)(C)NC(=O)c1cccc(NC(=O)c2ccc(NC(=O)c3ccco3)cc2)c1 -21%, Cc1cc(NC(=O)CS(=O)(=O)c2cn(Cc3cccc(Br)c3)c3ccccc23)no1 -26.3%, NCC(=O)Nc1ccc(Cl)cc1C(=O)c1ccc[nH]1 -11.7%, Cc1c(NC(=O)c2ccco2)cccc1C(=O)NN1C(=O)c2ccccc2C1=O -17.1%, CN(CC(=O)Nc1cccc(F)c1)C(=O)c1ccc(COc2ccccc2)cc1 -2.16%, COC(=O)c1ccc(NC(=O)c2ccc3c(c2)C(=O)N(Cc2cccnc2)C3=O)cc1 -19.5%, Cc1cccc(-n2c(O)c(C=Nc3ccccc3)c3ccccc3c2=O)n1 -24.5%, Cc1cc(NC(=O)CSc2nnnn2-c2ccccc2C)no1 -21.9%, CN(C)S(=O)(=O)n1cnc2ccccc21 -1.26%
